The campaign covered roughly 3,400 compounds. About 840 (25%) were called active. Roughly 11% stayed inconclusive and do not appear here.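 The calls were made as follows: active = fitted half-maximal concentration of signal decrease at or below twice the sample's top tested concentration; inconclusive = flat curve between -70 and -30 percent, or poor fit; inactive = flat within 30 percent, signal rise, or potency above limit.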 Not all results are given here. Entries with a potency or affinity are not part of this list.
Assay: inhibitors of Toxoplasma growth in IFN-γ-primed HeLa – cell-based, ME49Luc, luciferase, 72 h, dose response (AID 1259418)
Conditions: T. gondii ME49Luc in IFN-y HeLa, active compounds read low, -100% = high-dose IFN-γ control wells; at 19.5 µM unless noted

| SMILES | max activity |
| --- | --- |
| CCc1ccccc1Nc1ncnc2c1cnn2-c1ccc(C)cc1C | 12.3% [at 0.68 µM] (inactive) |
| COc1ccc(OC)c(S(=O)(=O)N2CCC[C@@H]2C(=O)NCCc2csc(C)n2)c1 | 4.67% (inactive) |
| COc1cccc(-c2nc3c(s2)CN(S(=O)(=O)c2ccc(C(C)C)cc2)CC3)c1 | -7.98% [at 2.6 µM] (inactive) |
| Cc1cccc(-c2nc(Cn3nnc(-c4nc(-c5ccc(F)cc5)no4)c3C)c(C)o2)c1 | 16.4% [at 10 µM] (inactive) |
| OC[C@H]1O[C@@H](n2cnc3c(NC4CCCC4)nc(Cl)nc32)[C@H](O)[C@@H]1O | 22.4% (inactive) |
| Cc1ccc2[nH]c(C(=O)N3CCCC3)c(NC(=O)c3ccc(Cl)cc3)c2c1 | 45.1% [at 5 µM] (inactive) |
| COc1ccccc1-c1nc(Cn2nnc(-c3nc(-c4ccc(C)c(C)c4)no3)c2C)c(C)o1 | 8.96% [at 0.68 µM] (inactive) |
| Cc1cccc(C(=O)Nc2c(C(=O)N3CCN(c4ccccn4)CC3)[nH]c3ccc(C)cc23)c1 | -10.7% [at 5 µM] (inactive) |
| CN(C)CCOCC12CCCOC1CCN(C(=O)c1cccn1C)C2 (stereo not drawn) | 9.21% (inactive) |
| O=C(CC1Nc2c3ccccc3nc(=S)n2C1=O)NC1CCCCC1 (stereo not drawn) | 24.9% [at 0.68 µM] (inactive) |
| O=C(Cn1c(=O)c(S(=O)(=O)c2ccccc2)cc2ccccc21)NCc1ccco1 | 8.5% [at 0.16 µM] (inactive) |
| O=C(NCc1cccnc1)C1CCN(Cc2cc3ccccc3n2Cc2ccccc2)CC1 | 21.3% [at 1.35 µM] (inactive) |
| CCN1CCCC1CNC(=O)C1CCN(Cc2cc3ccccc3n2Cc2ccc(Cl)cc2)CC1 (stereo not drawn) | 9.45% (inactive) |
| CCN1CCCC1CNC(=O)C1CCN(Cc2cc3ccccc3n2Cc2ccccc2C)CC1 (stereo not drawn) | 14% [at 2.6 µM] (inactive) |
| O=C(NCc1cccnc1)C1CCN(Cc2cc3ccccc3n2Cc2cccc(F)c2)CC1 | 12.1% [at 0.16 µM] (inactive) |
| Cc1cccc(Cn2c(CN3CCC(C(=O)NCc4cccnc4)CC3)cc3ccccc32)c1 | 15.7% [at 10 µM] (inactive) |
| O=C(C1CCN(Cc2cc3ccccc3n2Cc2cccc(F)c2)CC1)N1CCCC1 | 8.62% (inactive) |
| CCN1CCCC1CNC(=O)C1CCN(Cc2cc3ccccc3n2Cc2cccc(Cl)c2)CC1 (stereo not drawn) | 22% [at 10 µM] (inactive) |
| CCc1nc(OCC(=O)Nc2ccc(Cl)c(Cl)c2)c2ccccc2n1 | -17.2% (inactive) |
| Cc1ccc(CNC(=O)Nc2ccc(-c3nc(-c4cc(C)ccc4C)co3)cc2)cc1 | -8.13% [at 5 µM] (inactive) |
| COc1ccc(CC(=O)N2CCC3(CC2)Nc2cc(OC)ccc2-n2cccc23)cc1 | 20.2% [at 10 µM] (inactive) |
| COc1ccc(-c2nc(Nc3ccc(Br)cc3F)c3ccccc3n2)cc1 | 21.7% (inactive) |
| O=C(NCCc1csc(-c2ccccc2)n1)[C@H]1CSCN1C(=O)COc1ccccc1 | 9.43% (inactive) |
| Cc1ccc2c(c1C)-n1cccc1C1(CCN(C(=O)c3cccc(Cl)c3)CC1)N2 | 6.45% (inactive) |
| O=C(C1CCCCC1)N1[C@@H](CO)[C@@H]2c3ccccc3N(S(=O)(=O)c3ccccc3)C[C@@H]21 | 38.7% (inactive) |

| SMILES | max activity |
| --- | --- |
| O=C(C1CCCCC1)N1[C@H](CO)[C@@H]2c3ccccc3N(S(=O)(=O)c3ccccc3)C[C@@H]21 | 26.4% (inactive) |
| O=C(NCc1cncc2c1CCN(Cc1cccc(F)c1)C2)C1CC1 | 11.5% (inactive) |
| O=C(CCc1ccccc1)Nc1ccc(-c2nc(-c3ccccc3)co2)cc1 | 120% [at 10 µM] (inactive) |
| O=C(Nc1cccc(F)c1)N1CCCCN2[C@H](C1)[C@@H](c1ccc(C#Cc3cccnc3)cc1)[C@@H]2CO | -8.44% [at 0.6 µM] (inactive) |
| O=C(c1cccc(F)c1)N1CCCCN2[C@H](C1)[C@H](c1ccc(C#CC3(O)CCCC3)cc1)[C@@H]2CO | -13.9% [at 2.6 µM] (inactive) |
| O=C(c1cccc(F)c1)N1CCCCN2[C@H](CO)[C@H](c3ccc(C#CC4(O)CCCC4)cc3)[C@H]2C1 | -28.8% [at 21 µM] (inactive) |
| CCN(CCCNc1nc(-c2ccc(OC)cc2)nc2ccccc12)c1cccc(C)c1 | 21.1% (inactive) |
| COc1ccc(NC(=O)CN2CCC3(CC2)N=C(c2ccc(F)cc2)C(=O)N3)c(OC)c1 | -31.1% [at 0.35 µM] (inactive) |
| COc1ccc(-c2nc(N3CCN(Cc4ccc5c(c4)OCO5)CC3)c3ccccc3n2)cc1 | 17.4% [at 2.6 µM] (inactive) |
| Cc1ccc(N2CCN(c3nc(-c4ccc(Cl)cc4)nc4ccccc34)CC2)c(C)c1 | 25.4% (inactive) |
| CCOc1ccccc1NC(=O)COc1nc(CC)nc2ccccc12 | -13.2% [at 0.35 µM] (inactive) |
| O=C(NC1CCCC1)N1CCCCN2[C@@H](CO)[C@@H](c3ccc(-c4cccnc4)cc3)[C@@H]2C1 | 33.9% (inactive) |
| O=C(NC1CCCC1)N1CCCCN2[C@H](CO)[C@@H](c3ccc(-c4cccnc4)cc3)[C@H]2C1 | 11.4% (inactive) |
| COc1ccc(-c2nc(NC(C)CCc3ccccc3)c3ccccc3n2)cc1 (stereo not drawn) | 13.7% (inactive) |
| CCOc1ccc(S(=O)(=O)N2CCc3nc(-c4ccc(OC)cc4)sc3C2)cc1 | -25.8% [at 0.16 µM] (inactive) |
| Cc1nc(-c2ccc(F)cc2)sc1-c1ccc(SCc2ccccc2F)nn1 | -39.8% (inactive) |
| Clc1ccc(-c2nc(NCCCN3CCc4ccccc4C3)c3ccccc3n2)cc1 | -15.5% [at 0.16 µM] (inactive) |
| Cc1nc(OCC(=O)Nc2ccc(F)c(Cl)c2)c2ccccc2n1 | 21% [at 0.68 µM] (inactive) |
| COC(=O)/C=c1\sc2nc(=O)c(C)nn2c1=O | 25.1% [at 10 µM] (inactive) |
| Cc1nc(-c2ccc(F)cc2)sc1-c1ccc(SCc2ccc(Cl)cc2Cl)nn1 | -14.7% [at 5 µM] (inactive) |
| Cc1cccc(CSc2ccc(-c3sc(-c4ccc(F)cc4)nc3C)nn2)c1 | -11.3% [at 0.35 µM] (inactive) |
| Cc1cccc(OCC(=O)Nc2ccc(-c3nc(-c4ccccc4)co3)cc2)c1C | -18.6% [at 2.6 µM] (inactive) |
| COc1cccc(-c2ccc([C@@H]3[C@H]4CN(C(=O)c5cccnc5)CC(=O)N4[C@H]3CO)cc2)c1 | 12.1% (inactive) |
| Cc1ccccc1-c1ccc([C@@H]2[C@H](CO)N3C(=O)CN(C(=O)c4ccncc4)C[C@@H]23)cc1 | 29.6% (inactive) |
| O=C(c1cnccn1)N1CC(=O)N2[C@H](CO)[C@@H](c3ccc(/C=C/c4ccccc4)cc3)[C@H]2C1 | 28.4% (inactive) |

| SMILES | max activity |
| --- | --- |
| COc1cccc(-c2ccc([C@H]3[C@H](CO)N4C(=O)CN(C(=O)c5cccnc5)C[C@@H]34)cc2)c1 | 25.9% (inactive) |
| Cc1ccccc1-c1ccc([C@H]2[C@@H](CO)N3C(=O)CN(C(=O)c4ccncc4)C[C@@H]23)cc1 | 27.7% (inactive) |
| O=C(CCC1N=C2c3ccccc3N=C(SCc3cc(=O)n4ccccc4n3)N2C1=O)NCc1ccc(F)cc1 (stereo not drawn) | 26.8% (inactive) |
| COc1ccc(-c2noc(-c3nnn(Cc4nc(-c5ccccc5OC)oc4C)c3C)n2)cc1OC | 11.4% [at 0.16 µM] (inactive) |
| COc1ccc(-c2nc3c(s2)CN(C(=O)Nc2ccc(C)cc2)CC3)cc1OC | -13% [at 0.35 µM] (inactive) |
| O=C1CCc2cc(S(=O)(=O)NCc3cccn3Cc3ccccc3F)ccc2N1 | 12.6% (inactive) |
| CCOC(=O)CSC1=Nc2ccccc2C2=NC(CCC(=O)NCc3ccc4c(c3)OCO4)C(=O)N12 (stereo not drawn) | 25.7% [at 2.6 µM] (inactive) |
| Cc1nc(OCC(=O)Nc2ccc(Cl)c(C(F)(F)F)c2)c2ccccc2n1 | 27.7% [at 0.35 µM] (inactive) |
| COc1ccc(-c2nc3c(s2)CN(C(=O)Nc2cc(C)ccc2OC)CC3)cc1 | 17% (inactive) |
| O=C(c1cnccn1)N1CC(=O)N2[C@H](CO)[C@@H](c3ccc(-c4cccc(F)c4)cc3)[C@H]2C1 | 46.4% (inactive) |
| O=C(c1cnccn1)N1CC(=O)N2[C@H](C1)[C@H](c1ccc(-c3cccc(F)c3)cc1)[C@@H]2CO | 32.8% (inactive) |
| Cc1oc(-c2cccc(Cl)c2)nc1CN1CCN(C(=O)NC2CCCCC2)CC1 | 20.5% [at 1.35 µM] (inactive) |
| CCOC(=O)Cc1ccc(NC(=O)Nc2ccc(-c3nc(-c4cc(C)ccc4C)co3)cc2)cc1 | 5.78% (inactive) |
| O=C(NCCc1csc(-c2ccccc2)n1)[C@H]1CSCN1C(=O)CCc1ccccc1 | 14.8% [at 5 µM] (inactive) |
| Cc1nc(OCC(=O)Nc2cccc(C(F)(F)F)c2)c2ccccc2n1 | -11.8% [at 2.6 µM] (inactive) |
| Cc1ccc(N(Cc2nc(-c3cccc(C)c3)oc2C)S(=O)(=O)c2cccs2)cc1 | -8.42% [at 0.16 µM] (inactive) |
| CCOc1ccc(N(Cc2nc(-c3cccc(Cl)c3)oc2C)S(=O)(=O)c2cccs2)cc1 | 19.9% (inactive) |
| Cc1cccc(-c2nc(CN(c3ccccc3)S(=O)(=O)c3cccs3)c(C)o2)c1 | -12.1% [at 1.35 µM] (inactive) |
| COc1ccc(-c2nc(N3CCCc4ccccc43)c3ccccc3n2)cc1 | 23.2% [at 10 µM] (inactive) |
| O=C(NCCc1ccccc1)Nc1ccc(-c2nc(-c3ccccc3)co2)cc1 | 87.9% (inactive) |
| O=C(CC1Nc2c3ccccc3nc(=S)n2C1=O)NCc1cccc(Cl)c1 (stereo not drawn) | -20.4% [at 2.6 µM] (inactive) |
| COc1ccc(-c2nc(N3CCN(c4ccccn4)CC3)c3ccccc3n2)cc1 | -11.1% [at 0.35 µM] (inactive) |
| COCC#Cc1ccc([C@H]2[C@H](CO)N3CCCCN(C(=O)NC4CCCC4)C[C@@H]23)cc1 | 30.1% (inactive) |

— PubChem BioAssay AID1259418 (Broad Institute, 2018)
